Screens: PubChem, National Center for Advancing Translational Sciences (NCATS)
This is a sample that favours compounds with a hit; in the whole collection about 9.8% have one here.
ALDH1A1 inh – ALDH1A1 (human) enzyme inhibition. P00352. Purified ALDH1A1, NADH fluorescence, propionaldehyde substrate. Potency, µM (titrated, usually from 75.3 µM), for the others: at the highest dose activity, negative = inhibition, usual class: inhibitors. 220,000 compounds, 7.3% hits. AID 1030;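 also: potency is read from the fitted curve at half-maximal effect; plate controls were no enzyme wells and a reference inhibitor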
JMJD2E inh – inhibitors of human JMJD2E histone demethylase; B2RXH2; AID 2147; 230,000 compounds, 1.6% hits; JMJD2E catalytic domain, FDH-coupled NADH fluorescence (FDH is formaldehyde dehydrogenase); Potency, µM (doses to about 57.1 µM), for inactives: top-dose activity change, negative = inhibition, most hits filed as inhibitors;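 also: potency is read from the fitted curve at half-maximal effect; 0% = wells with enzyme and -100% = buffer wells without enzyme; nearly all actives have a fitted effect of over 50% in size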
Target sequence (B2RXH2 1-337 limits assumed): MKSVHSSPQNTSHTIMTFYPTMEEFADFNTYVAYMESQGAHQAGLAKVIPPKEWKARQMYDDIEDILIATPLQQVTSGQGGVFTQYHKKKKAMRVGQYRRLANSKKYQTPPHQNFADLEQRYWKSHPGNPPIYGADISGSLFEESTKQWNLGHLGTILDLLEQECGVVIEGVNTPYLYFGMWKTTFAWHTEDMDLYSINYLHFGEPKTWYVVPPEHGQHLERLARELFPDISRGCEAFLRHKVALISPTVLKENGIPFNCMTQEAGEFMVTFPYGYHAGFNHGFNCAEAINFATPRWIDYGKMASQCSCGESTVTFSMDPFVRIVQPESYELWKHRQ
HPGD inh – HPGD (human) dehydrogenase inhibition; 150,000 compounds, 4.3% hits; purified HPGD, NADH fluorescence kinetic, PGE2 substrate; Potency, µM, for inactives: top-dose activity change, negative = inhibition, usual class: inhibitors; also: potency is read from the fitted curve at half-maximal effect; % is scaled to controls: 0 for no effect and ±100 for the full control effect
Target sequence (P15428 whole entry, looked up): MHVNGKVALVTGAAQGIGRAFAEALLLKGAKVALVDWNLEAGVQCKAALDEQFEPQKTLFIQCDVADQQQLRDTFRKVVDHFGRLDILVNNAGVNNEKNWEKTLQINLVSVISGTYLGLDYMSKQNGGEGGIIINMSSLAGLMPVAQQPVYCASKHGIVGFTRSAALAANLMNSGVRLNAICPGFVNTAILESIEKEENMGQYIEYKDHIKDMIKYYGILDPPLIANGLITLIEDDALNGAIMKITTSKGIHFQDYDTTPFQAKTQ
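20 nM HPGD preincubated 15 min at room temperature with compound in 50 mM Tris-HCl pH 8, 0.01% Tween 20. Started with 1 mM NAD+ and 30 uM prostaglandin E2; NADH fluorescence (360/450 nm) read 5 times over 30-s intervals, last minus first.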
CBFb RUNX1 block – CBF-beta/RUNX1 interaction disruption; Q01196+Q13951; AlphaScreen CBFb-His/RUNX1-biotin binding, biochemical; Potency, µM (top dose mostly 59.8 µM), without a hit: top-dose activity, negative = inhibition, most hits filed as inhibitors; 230,000 tested, under 10 active; AID 1477; active = well fitted curve in the direction sought with a large enough effect; inconclusive = small, poorly fitted or top-dose-only effect, or another doubt; inactive = no such curve, though single readings can be large; an effect the other way counts as inactive or inconclusive; also: % of control where 0% means no effect
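Room-temperature protein-protein interaction test with 30 nM each of His-tagged CBF-beta and biotinylated RUNX1, 15 min with compound, then 90 min with nickel plus streptavidin beads. Signal read in AlphaScreen mode.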
HTT ATP protect – Huntington cell model cytoprotection by ATP luminescence. PC12 HTT-Q103 induced, cytoprotection, ATP luminescence, 40 h. Potency, µM (series often up to 56.4 µM), without a hit: cytoprotection (ATP increase), most hits filed as activators. 230,000 compounds, 0.14% hits. AID 1471; active = well fitted curve in the direction sought with a large enough effect; inconclusive = small, poorly fitted or top-dose-only effect, or another doubt; inactive = no such curve, though single readings can be large; an effect the other way counts as inactive or inconclusive; also: potency is read from the fitted curve at half-maximal effect; % of control where 0% means no effect; nearly all actives have a fitted effect of over 45% in size
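Compounds were screened for protection of PC12 cells against cell death after tebufenozide induction (100 nM final) of mutant Huntingtin exon 1 (Q103) fused to GFP.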
HttQ103 aggreg – mutant huntingtin aggregation inhibition | Potency, µM (series often up to 46.1 µM), inactives show top-dose activity change, negative = inhibition, actives largely listed as inhibitors | AID 1688 | PC12 HttQ103-GFP aggregates, Acumen cytometry, 40 h | 220,000 compounds, 1.1% hits; active = well fitted curve in the direction sought with a large enough effect; inconclusive = small, poorly fitted or top-dose-only effect, or another doubt; inactive = no such curve, though single readings can be large; an effect the other way counts as inactive or inconclusive; also: potency is read from the fitted curve at half-maximal effect; % is scaled to controls: 0 for no effect and ±100 for the full control effect; nearly all actives have a fitted effect of over 60% in size
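Compounds (qHTS titration) were added to PC12 cells expressing an ecdysone-driven HTT exon 1 Q103–GFP fusion after induction with 100 nM tebufenozide. Aggregate formation was measured as GFP objects in cell lysates.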
The depositor's hits bear a star; ? = inconclusive; . = no result shown; [ ] = remark or other dose. Unless noted, calls follow the shape of the dose curve; as a rule, active = well fitted inhibition curve with a large enough effect (not every such curve was filed as active); inconclusive = small, poorly fitted or top-dose-only effect, or another doubt; inactive = no such curve, though single readings can be large or run the other way.

SMILES	ALDH1A1 inh	JMJD2E inh	HPGD inh	CBFb RUNX1 block	HTT ATP protect	HttQ103 aggreg
COc1ccc(CC(=O)Nc2nnc(C(C)C)s2)cc1OC	1%	-2%	.	9%	11%[10 µM]	-33%[9.22 µM]
COc1cc2c(cc1OC)C(c1ccc(N(C)C)cc1)CC(=O)N2 (stereo not drawn)	8.9µM*	-9%	-13%	-14%	-1%	-15%
CCOC(=O)c1cnn(-c2ccccc2)c1NC(=O)CN1CCCCC1	.	2%	.	10%	-6%[10 µM]	-20%[9.22 µM]
Cc1c(Cl)cccc1NC(=O)CNc1ccccc1F	10µM*	0%	.	0%	21%[10 µM]	5%
Cc1ccc(OC(=O)NC2CCS(=O)(=O)C2)cc1C (stereo not drawn)	5%	6%	-2%	5%	0%	9%
CCOCCCN(C(=O)Cn1nnc(-c2ccc(C)o2)n1)C(C(=O)NCC1CCCO1)c1ccc(F)cc1 (stereo not drawn)	.	-14%	.	?	18%[10 µM]	-2%[9.22 µM]
COc1ccc(OC)c2c(=S)c3ccccc3[nH]c12	1.6µM*	?	5µM*	-18%[21.7 µM]	-7%	.
NC(N)=NC[C@@H]1CCCCCCN1	13%[13.5 µM]	.	-10%	.	-11%[10 µM]	.
COc1ccccc1N1CCN(CCn2c(=O)c3c(c4ccccc4n3C)n(C)c2=O)CC1	15%	.	.	21%	-12%	.
CC(NC(=O)c1sc2cc([N+](=O)[O-])ccc2c1Cl)C(C)(C)C (stereo not drawn)	0.56µM*	-29%	.	-3%	-26%[10 µM]	28%
S=c1[nH]nc(-c2cccc(Cl)c2)n1Cc1ccccc1	?	7%	18µM*	-1%	16%[10 µM]	?
Cc1ccccc1N1CC(O)(c2ccccc2)[N+]2=C1SCC2 (stereo not drawn)	13µM*	-6%	-3%	-2%	0%[10 µM]	-19%
CCC1(C)Cc2c(C#N)c(N)sc(=S)c2CO1 (stereo not drawn)	10µM*	?	28µM*	-1%	-33%	-1%
CNC(=O)c1c(N)sc2c1CCCCC2	25µM*	?	32µM*	-2%	0%	-2%
O=C(O)CN1CCCC1=Nc1ccccc1	89µM*	-6%	-8%	7%	-12%	7%
N[C@@]1(C(=O)O)CCC[C@@H]1C(=O)O	5%[13.5 µM]	.	2%	.	-16%[10 µM]	.
COc1ccc(CC(=O)Nc2ccc3c(c2)CCC3)cc1OC	-7%	-7%	-7%	-4%	2%	13µM*
CCN(CC(=O)NCc1ccc(Cl)cc1)Cc1cc(=O)n2ccsc2n1	-2%	-16%	.	7%	-27%	-2%
COc1ccc(-c2nc3cnc(N(C)C)nc3n(C)c2=O)cc1	?	.	.	.	-37%	.
CCOC(=O)COc1ccc(S(=O)(=O)c2ccc(OCC(=O)OCC)cc2)cc1	-5%	4%	-3%	-4%	32%	-6%
Cc1[nH]c2ccccc2c1SCC(=O)NNC(=O)Nc1ccc(OC(F)(F)F)cc1	-5%	-5%	.	-9%	-10%[10 µM]	-9%[9.22 µM]
CCn1c(SCC(=O)Nc2ccc(C(C)=O)cc2)nc2nc3c(cc2c1=O)COC(C)(C)C3	.	5%	.	-2%	-11%[10 µM]	-13%[9.22 µM]
CC(/C=C/C=C(\C)C(=O)O[C@@H]1O[C@H](CO[C@@H]2O[C@H](CO)[C@@H](O)[C@H](O)[C@H]2O)[C@@H](O)[C@H](O)[C@H]1O)=C\C=C\C=C(C)\C=C\C=C(/C)C(=O)O[C@@H]1O[C@H](CO[C@@H]2O[C@H](CO)[C@@H](O)[C@H](O)[C@H]2O)[C@@H](O)[C@H](O)[C@H]1O	.	.	.	.	?	-2%
COc1ccc(S(=O)(=O)NCCCCNS(=O)(=O)c2ccc(OC)cc2)cc1	1.3µM*	5%	-10%	15%	-13%[0.074 µM]	-2%
Cc1cc(C)nc(SCC(=O)Nc2ccc(S(=O)(=O)Nc3onc(C)c3C)cc2)n1	26%	-4%	-5%	2%	13%	21%
SMILES	ALDH1A1 inh	JMJD2E inh	HPGD inh	CBFb RUNX1 block	HTT ATP protect	HttQ103 aggreg
O=C(CCCSc1nnnn1-c1cccc2ccccc12)c1ccc(F)cc1	1.4µM*	0%	-22%	?	-18%	?
CN1CCC2(CC1)N=C(c1ccc(F)cc1)C(=S)N2C(=O)c1ccccc1	22µM*	?	.	-3%	-19%[10 µM]	17%
CCCCS/C(=C(/C#N)C(N)=O)c1cc2c([nH]1)CCCC2	14µM*	-2%	?	-27%	9%	-20%
COc1ccc(-c2cc(C(=O)Nc3sc4c(c3C#N)CCCC4)c3ccccc3n2)cc1OC	-10%	?	-22%	2%	-18%	2%
CCSc1nnc(NC(=O)COc2ccc3ccccc3c2)s1	-2%	-2%	-6%	3%	-26%	15%
CCN(CC)S(=O)(=O)c1ccc(N2CCOCC2)c(NC(=O)COc2ccccc2C#N)c1	13µM*	-8%	.	-22%	-22%	-8%
O=S(=O)(Nc1ncccn1)c1ccc(NC(=S)Nc2ccccc2Cl)cc1	-6%	1%	.	16%	-3%[10 µM]	-13%[9.22 µM]
O=C1OC(c2ccccc2)=C/C1=C\N1CCOCC1	11µM*	2%	-6%	-11%	-24%	?
CCC(c1nnnn1C1CCCC1)N1CCN(c2ccccc2F)CC1 (stereo not drawn)	?	-12%	-9%	1%	9%	-1%
N#Cc1ccccc1CSC1=NCCS1	?	-4%	.	-4%	2%[10 µM]	-16%[9.22 µM]
COc1ccccc1/C=C/C=N/n1c(C2CCCCC2)n[nH]c1=S	?	-8%	7.1µM*	-19%	9%[10 µM]	18%
Cc1cc(-c2nc3c4c5c(sc4[nH]c(=O)n3n2)CCC5)c(C)o1	-8%	4%	20µM*	.	-9%[10 µM]	20%
CCSc1ccccc1C(=O)N1CCN(c2ccc([N+](=O)[O-])cc2)CC1	14µM*	-11%	.	2%	8%[10 µM]	13%[9.22 µM]
CC(C)Oc1ccc(C2CC(=O)N(c3cccc(Br)c3)C2=O)cc1 (stereo not drawn)	.	-8%	.	28%	15%[10 µM]	19%[9.22 µM]
O=C(Nc1nnc(SCC(=O)N2CCOCC2)s1)c1ccccc1	-7%	-7%	32µM*	-3%	.	?
COc1cc(O)sc1C=Nc1ccc(Cl)cc1Cl	-8%	7%	.	11%	-35%	17%
Cc1cc(C(=O)N[C@@H](c2ccccc2)[C@]2(C)C[C@H]2[C@@H](C)C(=O)Nc2ccc3ccccc3c2)n(C)n1	?	-5%	-6%	0%	-9%	.
CCC(C)NS(=O)(=O)c1ccc(NC(=O)Cc2ccc(OC)cc2)cc1 (stereo not drawn)	7%	-14%	.	1%	4%[10 µM]	-2%[9.22 µM]
COC(c1ccccc1Br)C(C)/C=C/CCO (stereo not drawn)	3.2µM*	.	.	?	?	.
